Some test systems named below: SK-MEL-2 melanoma; EKVX NSCLC; SN12C renal; UO-31 renal; TK-10 renal; ACHN renal; CAKI-1 renal; A498 renal; CCRF-CEM leukemia; MOLT-4 leukemia.
Assay in all cases: NCI-60 one-dose screen, 48 h (100 = growth as untreated, 0 = no growth, -100 = all killed)
Common to all, as to details: 10 µM unless noted

SMILES strings stand for the structures. Compounds without any hit were thinned out: in the full panel of roughly 83,000, 20% have a hit.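 Assay: single dose, 48 h. Readout: percent growth (0 = no net growth; negative = cell death). Active: <10.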 Values without a mark were called inactive. Active and inactive are the calls of the source.

Turning to `COc1cnc2c(c1)C(=O)c1c-2n(CCCCl)c(=O)c2ccncc12`, the growth is 102% in the assay on SK-MEL-2 melanoma; 79.1% in the assay on EKVX NSCLC; 70.4% in the assay on SN12C renal; 41.4% in the assay on UO-31 renal; 87.3% with TK-10 renal; 37.3% in the assay on ACHN renal. Also, the growth with CAKI-1 renal is 35.7%; in the assay on A498 renal, 73.2%; in the assay with CCRF-CEM leukemia, 34.6%; in the assay on MOLT-4 leukemia it was 26.2%.
As for `CN(CCC(=O)c1ccccc1)CCC(=O)c1ccccc1`, the growth is 91% with SK-MEL-2 melanoma; 103% with EKVX NSCLC; 82.5% in the assay on SN12C renal; 77.1% with UO-31 renal; 88.8% in the assay with TK-10 renal; 107% with ACHN renal. Besides, the growth with CAKI-1 renal was 90.7%; in the assay on A498 renal, 78.9%; with CCRF-CEM leukemia, 80.6%; in the assay on MOLT-4 leukemia it was 94.5%.
With `C=C(C)[C@@H]1CC[C@]2(C(=O)N3CCN(C)CC3)CC[C@]3(C)[C@H](CC[C@@H]4[C@@]5(C)CC[C@H](OC(=O)c6ccccc6C(=O)O)C(C)(C)[C@@H]5CC[C@]43C)[C@@H]12`, the growth in the assay with SK-MEL-2 melanoma is 107%; in the assay with EKVX NSCLC, 98.4%; in the assay on SN12C renal it was 93.5%; in the assay on UO-31 renal it was 77.7%; in the assay on TK-10 renal, 106%; in the assay with ACHN renal it was 100%. The growth with CAKI-1 renal was 83.9%; in the assay on A498 renal, 74.9%; in the assay with CCRF-CEM leukemia, 97.1%; with MOLT-4 leukemia it was 88.7%.
Take `N#Cc1c(Nc2ccc(N3CCOCC3)cc2)nc(SCC(=O)c2ccc(Br)cc2)nc1-c1ccccc1`: the growth was 94.4% in the assay with SK-MEL-2 melanoma; 100% with EKVX NSCLC; 104% in the assay with SN12C renal; 87.3% in the assay with UO-31 renal; 96.6% in the assay with TK-10 renal; 109% with ACHN renal. The growth is 99.7% in the assay on CAKI-1 renal, 105% in the assay with A498 renal, 125% in the assay on CCRF-CEM leukemia and 99.2% with MOLT-4 leukemia.
On to `C=Cc1cnc(Nc2ccc(OC)cc2)nc1NCCCNC(=O)C1CCC1`, for which the growth is 87% in the assay with SK-MEL-2 melanoma; 56.8% in the assay on EKVX NSCLC; 20.6% in the assay with SN12C renal; 10.2% in the assay with UO-31 renal; 26% in the assay on TK-10 renal; 41.5% in the assay with ACHN renal. Further, the growth was 14.4% in the assay with CAKI-1 renal, 47.3% with A498 renal, 28% in the assay with CCRF-CEM leukemia and 24% with MOLT-4 leukemia.
For the molecule `CCOC(=O)c1c(C)c2c(n1Cc1ccccc1)CSCC2=O`, the growth with SK-MEL-2 melanoma is -14.5% [100 µM] (active); with EKVX NSCLC, 12.4% [100 µM]; in the assay on SN12C renal, 13.7% [100 µM]; in the assay on UO-31 renal, 24.6% [100 µM]; in the assay on TK-10 renal, 11.5% [100 µM]; in the assay on ACHN renal, 10.6% [100 µM]. For the same molecule, the growth in the assay on CAKI-1 renal is -30.5% [100 µM] (active); in the assay with A498 renal it was 25.6% [100 µM]; with CCRF-CEM leukemia, 10.5% [100 µM]; in the assay with MOLT-4 leukemia, 12.9% [100 µM].
In the case of `O=C(C1=Cc2cc3ccccc3n2Cc2cnnn21)c1ccc(O)cc1`, the growth with SK-MEL-2 melanoma was 59%; with EKVX NSCLC, 89.9%; in the assay with SN12C renal, 57.7%; in the assay with UO-31 renal it was 63.1%; with TK-10 renal, 90.9%; in the assay on ACHN renal, 75.4%. Further, the growth in the assay on CAKI-1 renal is 37.5%; in the assay with A498 renal, 111%; with CCRF-CEM leukemia, 72.5%; in the assay with MOLT-4 leukemia, 44.6%.
As for `C=C1CC[C@@H]2[C@](C)(COC(C)=O)[C@H](OC(C)=O)CC[C@@]2(C)[C@@H]1CC(Nc1ccc(S(=O)(=O)NC(C)=O)cc1)C1=CCOC1=O` (stereo not given in full), the growth in the assay with SK-MEL-2 melanoma was -7.41% (active); with EKVX NSCLC it was 57.5%; in the assay with SN12C renal it was 1.94% (active); in the assay on UO-31 renal, -58.5% (active); in the assay on TK-10 renal it was 2.78% (active); in the assay on ACHN renal, -63.2% (active). In addition, the growth with CAKI-1 renal is 30.3%; in the assay with A498 renal, 73.4%; with CCRF-CEM leukemia, -27.9% (active); in the assay on MOLT-4 leukemia it was 0.118% (active).
`COc1ccc(C2CC(c3cc(OC)c(OC)c(OC)c3)=NO2)cc1OCCCCOc1cc2c(cc1OC)C(=O)N1CCC[C@H]1C=N2` (stereo not given in full): the growth with SK-MEL-2 melanoma is -35.2% (active); in the assay with EKVX NSCLC, 16.8%; in the assay on SN12C renal, 32.2%; in the assay with UO-31 renal, 19.5%; in the assay with TK-10 renal it was -13.6% (active); with ACHN renal, 0.735% (active). Besides, the growth is 11.1% in the assay on CAKI-1 renal, -67.3% (active) with A498 renal, 69.3% with CCRF-CEM leukemia and 7.66% (active) in the assay with MOLT-4 leukemia.
Turning to `O=C(N/N=C/c1cc(Cl)ccc1O)c1ccccc1Nc1ccnc(C(F)(F)F)c1`, the growth was 90.7% in the assay on SK-MEL-2 melanoma; 22.9% in the assay on EKVX NSCLC; 20.7% in the assay with SN12C renal; 21.1% with UO-31 renal; 46.4% in the assay on TK-10 renal; 14.9% in the assay on ACHN renal. For the same molecule, the growth in the assay on CAKI-1 renal is 34.6%; with A498 renal, 65.7%; with CCRF-CEM leukemia it was 12.4%; with MOLT-4 leukemia, 55%.
As to `O=C(Nc1ncc(Cc2ccccc2)s1)c1ccc2c(c1)OCCCO2`, the growth in the assay with SK-MEL-2 melanoma is 30.6%; in the assay on EKVX NSCLC, 36.7%; with SN12C renal, 40.4%; in the assay on UO-31 renal, 48.1%; in the assay with TK-10 renal it was 55.9%; in the assay with ACHN renal, 34%. For the same molecule, the growth in the assay on CAKI-1 renal was 25.3%; with A498 renal, -2.27% (active); with CCRF-CEM leukemia, 16.2%; in the assay on MOLT-4 leukemia it was 21.4%.
`Cc1cn(-c2cc(NC(=O)c3cncc(C#Cc4c(N)ncc5ccc(F)cc45)c3)cc(C(F)(F)F)c2)cn1`: the growth is 11.4% with SK-MEL-2 melanoma; 73.4% in the assay with EKVX NSCLC; 54.5% in the assay with SN12C renal; 27.4% with UO-31 renal; 84.3% in the assay with TK-10 renal; 60.6% in the assay with ACHN renal. Besides, the growth was 72.1% in the assay on CAKI-1 renal, 84% in the assay with A498 renal, 39.6% in the assay with CCRF-CEM leukemia and 35.6% with MOLT-4 leukemia.
For `COc1ccc(C(=S)N2CCN(c3ccc(Cl)cc3)CC2)cc1`, the growth in the assay on SK-MEL-2 melanoma is 97.7%; in the assay with EKVX NSCLC it was 130%; in the assay on SN12C renal, 85.4%; in the assay with UO-31 renal it was 81.9%; in the assay with TK-10 renal, 101%; with ACHN renal, 94.8%. The growth in the assay with CAKI-1 renal was 105%; in the assay with A498 renal, 107%; with CCRF-CEM leukemia, 90.3%; with MOLT-4 leukemia, 76.8%.

The record behind these values is PubChem BioAssay (NCI).
